Out of some 5,500 compounds screened, about 2,000 (36%) were called active. Another 18% or so got no clear call; they are omitted. No stated cut-off is given here; in the data, active means normalized growth mostly below about 0.91 (no sharp cut-off); inconclusive means no clear call, values can overlap the other calls; inactive means mostly above about 0.92. Some of the results follow.
Assay: chemical genetic growth profiling, strain panel (AID 1159580);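 further: tested at 20 µM; growth read once vehicle control cultures reached saturation at 30 °C; 1 = growth at the plate median or of vehicle wells; lower values mean less growth of the strain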
Conditions: growth OD
[1] = S. cerevisiae deletion strains, locus YDR150W, strain NUM1, active compounds read low
[2] = S. cerevisiae deletion strains, locus YPL055C, strain LGE1, active compounds read low
[3] = S. cerevisiae deletion strains, locus YDL101C, strain DUN1, active compounds read low
[4] = S. cerevisiae deletion strains, locus YHR030C, strain SLT2, active compounds read low

Measured: normalized growth

CC(=O)Oc1cc(C(C)C)c(OCCN(C)C)cc1C
inactive: S. cerevisiae deletion strains, locus YAL040C, strain CLN3, active compounds read low 1.01 | S. cerevisiae deletion strains, locus YCL061C, strain MRC1 (second series), active compounds read low 1.01 | [1] 1 | S. cerevisiae deletion strains, locus YDR363W, strain ESC2, active compounds read low 1.01 | S. cerevisiae deletion strains, locus YER002W, strain NOP16, active compounds read low 1.03 | S. cerevisiae deletion strains, locus YNL175C, strain NOP13, active compounds read low 1.01 | S. cerevisiae deletion strains, locus YNL197C, strain WHI3, active compounds read low 1.01 | S. cerevisiae deletion strains, locus YNL224C, strain SQS1, active compounds read low 1 | S. cerevisiae deletion strains, locus YOR083W, strain WHI5 (second series), active compounds read low 1.01 | [2] 1.01

CCn1nc(C)cc1-c1nnc(Sc2ncc([N+](=O)[O-])s2)n1C
inactive: S. cerevisiae deletion strains, locus YAR019C, strain CDC15, active compounds read low 0.964 | S. cerevisiae deletion strains, locus YBL105C, strain PKC1, active compounds read low 0.968 | S. cerevisiae deletion strains, locus YBR135W, strain CKS1, active compounds read low 0.967 | S. cerevisiae deletion strains, locus YBR136W, strain MEC1, active compounds read low 0.962 | S. cerevisiae deletion strains, locus YBR160W, strain CDC28, active compounds read low 0.956 | S. cerevisiae deletion strains, locus YDL017W, strain CDC7, active compounds read low 0.974 | S. cerevisiae deletion strains, locus YDL028C, strain MPS1, active compounds read low 0.961 | [3] 0.983 | S. cerevisiae deletion strains, locus YDL108W, strain KIN28, active compounds read low 0.945 | S. cerevisiae deletion strains, locus YDL132W, strain cdc53, active compounds read low 0.966 | S. cerevisiae deletion strains, locus YDL214C, strain PRR2, active compounds read low 0.981 | S. cerevisiae deletion strains, locus YDR052C, strain DBF4, active compounds read low 0.988 | S. cerevisiae deletion strains, locus YDR054C, strain cdc34, active compounds read low 0.975 | S. cerevisiae deletion strains, locus YDR226W, strain ADK1, active compounds read low 0.959 | S. cerevisiae deletion strains, locus YDR477W, strain SNF1, active compounds read low 0.95 | S. cerevisiae deletion strains, locus YER123W, strain YCK3, active compounds read low 0.93 | S. cerevisiae deletion strains, locus YER133W, strain GLC7, active compounds read low 0.995 | S. cerevisiae deletion strains, locus YFL009W, strain cdc4, active compounds read low 0.958 | S. cerevisiae deletion strains, locus YFL029C, strain CAK1, active compounds read low 0.954 | S. cerevisiae deletion strains, locus YFR003C, strain YPI1, active compounds read low 0.971 | S. cerevisiae deletion strains, locus YFR019W, strain FAB1, active compounds read low 0.974 | S. cerevisiae deletion strains, locus YFR028C, strain CDC14, active compounds read low 0.968 | S. cerevisiae deletion strains, locus YGR040W, strain KSS1, active compounds read low 0.954 | S. cerevisiae deletion strains, locus YGR052W, strain FMP48, active compounds read low 1.02 | S. cerevisiae deletion strains, locus YGR092W, strain DBF2, active compounds read low 0.92 | [4] 1.03 | S. cerevisiae deletion strains, locus YHR079C, strain IRE1, active compounds read low 0.963 | S. cerevisiae deletion strains, locus YHR082C, strain KSP1, active compounds read low 1.01 | S. cerevisiae deletion strains, locus YHR205W, strain SCH9, active compounds read low 0.956 | S. cerevisiae deletion strains, locus YIL147C, strain SLN1, active compounds read low 0.967 | S. cerevisiae deletion strains, locus YJL095W, strain BCK1, active compounds read low 0.933 | S. cerevisiae deletion strains, locus YJL128C, strain PBS2, active compounds read low 0.94 | S. cerevisiae deletion strains, locus YJL157C, strain FAR1, active compounds read low 0.957 | S. cerevisiae deletion strains, locus YJR016C, strain ILV3, active compounds read low 0.967 | S. cerevisiae deletion strains, locus YJR066W, strain TOR1 (second series), active compounds read low 0.971 | S. cerevisiae deletion strains, locus YJR066W, strain TOR1, active compounds read low 0.921 | S. cerevisiae deletion strains, locus YKL048C, strain ELM1, active compounds read low 0.99 | S. cerevisiae deletion strains, locus YKL067W, strain YNK1, active compounds read low 1 | S. cerevisiae deletion strains, locus YKL101W, strain HSL1, active compounds read low 0.985 | S. cerevisiae deletion strains, locus YKL193C, strain SDS22, active compounds read low 0.962 | S. cerevisiae deletion strains, locus YKL203C, strain TOR2, active compounds read low 1.07 | S. cerevisiae deletion strains, locus YLR113W, strain HOG1, active compounds read low 0.971 | S. cerevisiae deletion strains, locus YLR133W, strain CKI1, active compounds read low 0.958 | S. cerevisiae deletion strains, locus YLR403W, strain SFP1, active compounds read low 0.959 | S. cerevisiae deletion strains, locus YML070W, strain DAK1, active compounds read low 0.959 | S. cerevisiae deletion strains, locus YMR001C, strain CDC5, active compounds read low 0.961 | S. cerevisiae deletion strains, locus YMR205C, strain PFK2 (second series), active compounds read low 0.996 | S. cerevisiae deletion strains, locus YMR277W, strain FCP1, active compounds read low 0.95 | S. cerevisiae deletion strains, locus YNL006W, strain LST8, active compounds read low 0.967 | S. cerevisiae deletion strains, locus YNL020C, strain ARK1, active compounds read low 0.968 | S. cerevisiae deletion strains, locus YNL161W, strain CBK1, active compounds read low 0.975 | S. cerevisiae deletion strains, locus YNL183C, strain NPR1, active compounds read low 1.04 | S. cerevisiae deletion strains, locus YNL207W, strain RIO2, active compounds read low 0.985 | S. cerevisiae deletion strains, locus YNL222W, strain SSU72, active compounds read low 0.951 | S. cerevisiae deletion strains, locus YNL307C, strain MCK1 (second series), active compounds read low 0.945 | S. cerevisiae deletion strains, locus YOL078W, strain AVO1, active compounds read low 0.965 | S. cerevisiae deletion strains, locus YOL136C, strain PFK27, active compounds read low 0.955 | S. cerevisiae deletion strains, locus YOR061W, strain CKA2, active compounds read low 0.98 | S. cerevisiae deletion strains, locus YOR119C, strain RIO1, active compounds read low 1.05 | S. cerevisiae deletion strains, locus YOR231W, strain MKK1, active compounds read low 0.927 | S. cerevisiae deletion strains, locus YOR329C, strain SCD5, active compounds read low 0.975 | S. cerevisiae deletion strains, locus YPL031C, strain PHO85, active compounds read low 0.968 | S. cerevisiae deletion strains, locus YPL153C, strain RAD53, active compounds read low 0.96 | S. cerevisiae deletion strains, locus YPL204W, strain HRR25, active compounds read low 0.965 | S. cerevisiae deletion strains, locus YPL209C, strain IPL1, active compounds read low 0.974 | S. cerevisiae deletion strains, locus YPL256C, strain CLN2, active compounds read low 0.984 | S. cerevisiae deletion strains, locus YPR025C, strain CCL1, active compounds read low 0.965 | S. cerevisiae deletion strains, locus YPR106W, strain ISR1, active compounds read low 0.96 | S. cerevisiae deletion strains, locus YPR111W, strain DBF20, active compounds read low 0.978 | S. cerevisiae deletion strains, strain NNK1, active compounds read low 0.984 | S. cerevisiae deletion strains, strain TSCII, active compounds read low 0.963

C=CCn1c(Sc2ncc([N+](=O)[O-])s2)n[nH]c1=O
inactive: [3] 0.932 | [1] 0.929 | S. cerevisiae deletion strains, locus YGR078C, strain PAC10, active compounds read low 0.944 | S. cerevisiae deletion strains, locus YGR229C, strain SMI1, active compounds read low 0.984 | [4] 0.775 | S. cerevisiae deletion strains, locus YHR087W, strain rtc3, active compounds read low 0.968 | S. cerevisiae deletion strains, locus YJL187C, strain SWE1, active compounds read low 0.948 | S. cerevisiae deletion strains, locus YJR043C, strain POL32, active compounds read low 0.968 | S. cerevisiae deletion strains, locus YJR075W, strain HOC1, active compounds read low 1 | S. cerevisiae deletion strains, locus YLR039C, strain RIC1, active compounds read low 0.8 | S. cerevisiae deletion strains, locus YLR058C, strain SHM2 (second series), active compounds read low 0.962 | S. cerevisiae deletion strains, locus YLR262C, strain YPT6, active compounds read low 0.992 | S. cerevisiae deletion strains, locus YMR219W, strain ESC1, active compounds read low 0.975 | S. cerevisiae deletion strains, locus YMR263W, strain SAP30, active compounds read low 0.938 | S. cerevisiae deletion strains, locus YMR307W, strain GAS1, active compounds read low 0.973 | S. cerevisiae deletion strains, locus YNL322C, strain KRE1, active compounds read low 0.996 | [2] 0.829
active: S. cerevisiae deletion strains, locus YAL013W, strain DEP1, active compounds read low 0.926 | S. cerevisiae deletion strains, locus YBR229C, strain ROT2, active compounds read low 0.913 | S. cerevisiae deletion strains, locus YEL061C, strain CIN8, active compounds read low 0.858 | S. cerevisiae deletion strains, locus YLR085C, strain ARP6, active compounds read low 0.359 | S. cerevisiae deletion strains, locus YML094W, strain GIM5, active compounds read low 0.813 | S. cerevisiae deletion strains, locus YNL153C, strain GIM3, active compounds read low 0.815 | S. cerevisiae deletion strains, locus YNL298W, strain CLA4 (second series), active compounds read low 0.675 | S. cerevisiae deletion strains, locus YNR030W, strain Alg12, active compounds read low 0.833 | S. cerevisiae deletion strains, locus YOL006C, strain TOP1, active compounds read low 0.219 | S. cerevisiae deletion strains, locus YPL241C, strain CIN2, active compounds read low 0.582 | S. cerevisiae deletion strains, locus YPR135W, strain CTF4, active compounds read low 0.488 | S. cerevisiae strains, strain wild type, active compounds read low 0.893
